Holding throughout (details): protein: recombinant; tags: His6-TEV, cleaved; chain copies: 4
Test [1] deals with T1, SmpO408 (Staphylococcus aureus M0408).
T1 chain: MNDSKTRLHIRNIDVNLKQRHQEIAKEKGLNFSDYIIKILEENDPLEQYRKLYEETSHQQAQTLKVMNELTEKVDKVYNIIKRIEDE
The test can be described thus: SPR (ReDCaT); 300 mM NaCl; 10 mM HEPES, 3 mM EDTA, 0.05% Tween 20, NaCl 150 mM (SmpO49 screens), 300 mM (SmpO45, SmpO408, SmpOUNa screens) or 250 mM (Table S4); pH and temperature not stated; protein 1 uM; high values mean tight binding. A digest of the protocol:
(§1)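 Tag-cleaved protein, expressed in E. coli BL21(DE3)pLysS and purified by nickel-affinity and size-exclusion chromatography, was screened on a Biacore T200 SA chip by reusable DNA capture. OriT oligonucleotides were captured at 1 μM on Fc2, with a control linker on Fc1. Protein at 1 μM was injected at 30 μl/min (60 s contact, 60 s dissociation) in 10 mM HEPES, 300 mM NaCl, 3 mM EDTA, 0.05% Tween 20. DNA binding is reported as %Rmax.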

For test [2], the target named is T2, SmpOSep (Staphylococcus epidermidis VCU120).
T2 chain: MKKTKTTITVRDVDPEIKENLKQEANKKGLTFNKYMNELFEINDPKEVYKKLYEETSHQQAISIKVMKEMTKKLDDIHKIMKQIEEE
The test can be described thus: SPR (ReDCaT); 250 mM NaCl; 10 mM HEPES, 3 mM EDTA, 0.05% Tween 20, NaCl 150 mM (SmpO49 screens), 300 mM (SmpO45, SmpO408, SmpOUNa screens) or 250 mM (Table S4); pH and temperature not stated; protein 1 uM; high values mean tight binding.

In test [3] the target is T3, SmpOUNa (plasmid pC02).
T3 chain: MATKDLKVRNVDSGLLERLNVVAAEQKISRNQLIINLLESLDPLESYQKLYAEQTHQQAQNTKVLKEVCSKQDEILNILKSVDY
Briefly: SPR (ReDCaT); 300 mM NaCl; 10 mM HEPES, 3 mM EDTA, 0.05% Tween 20, NaCl 150 mM (SmpO49 screens), 300 mM (SmpO45, SmpO408, SmpOUNa screens) or 250 mM (Table S4); pH and temperature not stated; protein 1 uM; high values mean tight binding. An outline of the steps: as §1

Test [4] deals with T1, SmpO408. The test can be described thus: SPR (ReDCaT); 250 mM NaCl; 10 mM HEPES, 3 mM EDTA, 0.05% Tween 20, NaCl 150 mM (SmpO49 screens), 300 mM (SmpO45, SmpO408, SmpOUNa screens) or 250 mM (Table S4); pH and temperature not stated; protein 1 uM; high values mean tight binding.

B1: ossA408-5 (dsDNA)
DNA 1: TTATTGGCGCCTAATA
DNA 2: TATTAGGCGCCAATAA
For the molecule B1, the binding signal in test [1] worked out at 67.9 ± 1.54 %Rmax.

B2: ossA408 C11G (dsDNA)
DNA 1: TTATAGGCGCGTAATA
DNA 2: TATTACGCGCCTATAA
With B2, the binding signal in test [1] turned out to be 34.5 ± 1.85 %Rmax.

B3: ossB49 (dsDNA)
DNA 1: CCGATGATAGCAAATT
DNA 2: AATTTGCTATCATCGG
On to B3, for which the binding signal in test [2] was 0.6 %Rmax.

B4: OTUNa For/Rev_18 (dsDNA)
DNA 1: GGGTACATATTTCCCTTATGCTCTTACAAA
DNA 2: TTTGTAAGAGCATAAGGGAAATATGTACCC
On to B4, for which the binding signal in test [3] was found to be 26.2 ± 1.85 %Rmax.

B5: OT408.5 (dsDNA)
DNA 1: CGGTTTTATAGGCGCCTAATAAAAACCTCT
DNA 2: AGAGGTTTTTATTAGGCGCCTATAAAACCG
Turning to B5, in test [1], the binding signal was found to be 109 %Rmax.

B6: ossA408-16 (dsDNA)
DNA 1: TTATAGGCGCCTAATT
DNA 2: AATTAGGCGCCTATAA
Regarding B6, the binding signal in test [1] turned out to be 65.1 ± 0.98 %Rmax.

B7: ossA408-3 (dsDNA)
DNA 1: TTTTAGGCGCCTAATA
DNA 2: TATTAGGCGCCTAAAA
Regarding B7, the binding signal in test [1] worked out at 64.4 ± 1.7 %Rmax.

B8: ossA408-7 (dsDNA)
DNA 1: TTATAGCCGCCTAATA
DNA 2: TATTAGGCGGCTATAA
Consider B8, for which, in test [1], the binding signal was determined as 49.8 ± 2.35 %Rmax.

B9: OT408 For/Rev_12 (dsDNA)
DNA 1: GGCGCCTAATAAAAACCTCTGTATCCCTTG
DNA 2: CAAGGGATACAGAGGTTTTTATTAGGCGCC
With B9, the binding signal in test [1] came to 25.9 %Rmax.

B10: ossASep (dsDNA)
DNA 1: TTTGCATACATTTAAA
DNA 2: TTAAATGTATGCAAA
As for B10, the binding signal in test [2] was 18.8 %Rmax.

B11: OT408 For/Rev_13 (dsDNA)
DNA 1: AAAAACCTCTGTATCCCTTGAAATGTCTGG
DNA 2: CCAGACATTTCAAGGGATACAGAGGTTTTT
For the molecule B11, the binding signal in test [1] came to 4.19 %Rmax.

B12: ossBSep (dsDNA)
DNA 1: TAAATGTATGCATATT
DNA 2: AATATGCATACATTTA
As for B12, the binding signal in test [2] worked out at 16.5 %Rmax.

B13: ossA408-2 (dsDNA)
DNA 1: TAATAGGCGCCTAATA
DNA 2: TATTAGGCGCCTATTA
For the molecule B13, the binding signal in test [1] was 65.7 ± 2.04 %Rmax.

B14: OTUNa For/Rev_8 (dsDNA)
DNA 1: TGTCACAAAAGTGTGACAATTTAATTTTTG
DNA 2: CAAAAATTAAATTGTCACACTTTTGTGACA
Turning to B14, the binding signal in test [3] is 17 ± 0.439 %Rmax.

B15: OT408 For/Rev_9 (dsDNA)
DNA 1: GGTACATTTTGGGTACAAAACGGTTTTATA
DNA 2: TATAAAACCGTTTTGTACCCAAAATGTACC
Regarding B15, the binding signal in test [1] is 4.6 %Rmax.

B16: OT408 For/Rev_10 (dsDNA)
DNA 1: GGGTACAAAACGGTTTTATAGGCGCCTAAT
DNA 2: ATTAGGCGCCTATAAAACCGTTTTGTACCC
B16: in test [1], the binding signal was 71.2 %Rmax.

B17: OTUNa For/Rev_12 (dsDNA)
DNA 1: AAGATAAATGTTTAAAACCCTTGAAATATC
DNA 2: GATATTTCAAGGGTTTTAAACATTTATCTT
In the case of B17, the binding signal in test [3] is 1.56 ± 0.168 %Rmax.

B18: ossA408 (dsDNA)
DNA 1: TTATAGGCGCCTAATA
DNA 2: TATTAGGCGCCTATAA
With B18, the binding signal in test [4] was determined as 52.8 %Rmax; in test [1] it was 63.9 ± 1.02 %Rmax.

B19: ossA408-10 (dsDNA)
DNA 1: TTATAGGCGGCTAATA
DNA 2: TATTAGCCGCCTATAA
B19: the binding signal in test [1] is 48.1 ± 2.02 %Rmax.

B20: OT408 For/Rev_14 (dsDNA)
DNA 1: GTATCCCTTGAAATGTCTGGCTTCGCCAGA
DNA 2: TCTGGCGAAGCCAGACATTTCAAGGGATAC
For the molecule B20, the binding signal in test [1] came to 8.57 %Rmax.

B21: OT408 For/Rev_17 (dsDNA)
DNA 1: CCCACCTTTTTAATAGGTGGCAAATTTCCC
DNA 2: GGGAAATTTGCCACCTATTAAAAAGGTGGG
As to B21, in test [1], the binding signal stood at 64.6 %Rmax.

B22: ossA408-12 (dsDNA)
DNA 1: TTATAGGCGCCAAATA
DNA 2: TATTTGGCGCCTATAA
Turning to B22, the binding signal in test [1] came out at 68.3 ± 1.07 %Rmax.

B23: OTUNa For/Rev_7 (dsDNA)
DNA 1: CAATATATTGTGTCACAAAAGTGTGACAAT
DNA 2: ATTGTCACACTTTTGTGACACAATATATTG
Regarding B23, in test [3], the binding signal was found to be 3.471 ± 0.00557 %Rmax.

B24: OTUNA.4 (dsDNA)
DNA 1: TTAATTTTTGTGACCCCCATAAGATAAATG
DNA 2: CATTTATCTTATGGGGGTCACAAAAATTAA
Consider B24, for which the binding signal in test [3] came out at 58.4 ± 1.36 %Rmax.

B25: ossA408-9 (dsDNA)
DNA 1: TTATAGGCCCCTAATA
DNA 2: TATTAGGGGCCTATAA
Take B25: the binding signal in test [1] was found to be 6.86 ± 1.04 %Rmax.

B26: OT408 For/Rev_7 (dsDNA)
DNA 1: GTACAGACACAATATATAGGGGTACATTTT
DNA 2: AAAATGTACCCCTATATATTGTGTCTGTAC
Consider B26, for which, in test [1], the binding signal was 7.42 %Rmax.

B27: ossA408-15 (dsDNA)
DNA 1: TTATAGGCGCCTAAAA
DNA 2: TTTTAGGCGCCTATAA
Regarding B27, the binding signal in test [1] came out at 63 ± 1.28 %Rmax.

B28: OT408 For/Rev_8 (dsDNA)
DNA 1: AATATATAGGGGTACATTTTGGGTACAAAA
DNA 2: TTTTGTACCCAAAATGTACCCCTATATATT
On to B28, for which the binding signal in test [1] turned out to be 5.29 %Rmax.

B29: ossA408 G6C (dsDNA)
DNA 1: TTATACGCGCCTAATA
DNA 2: TATTAGGCGCGTATAA
In the case of B29, in test [1], the binding signal was found to be 35.5 ± 2.44 %Rmax.

B30: OTUNa For/Rev_16 (dsDNA)
DNA 1: AGATTACCCATTATAAAATGGGTACATATT
DNA 2: AATATGTACCCATTTTATAATGGGTAATCT
On to B30, for which the binding signal in test [3] amounted to 12.5 ± 0.926 %Rmax.

B31: OTUNa For/Rev_11 (dsDNA)
DNA 1: TGACCCCCATAAGATAAATGTTTAAAACCC
DNA 2: GGGTTTTAAACATTTATCTTATGGGGGTCA
Turning to B31, the binding signal in test [3] was 18.2 ± 1.39 %Rmax.

B32: ossA408-8 (dsDNA)
DNA 1: TTATAGGGGCCTAATA
DNA 2: TATTAGGCCCCTATAA
Consider B32, for which the binding signal in test [1] was found to be 7.62 ± 1.09 %Rmax.

B33: ossA408-13 (dsDNA)
DNA 1: TTATAGGCGCCTTATA
DNA 2: TATAAGGCGCCTATAA
Regarding B33, in test [1], the binding signal was found to be 63.9 ± 1.66 %Rmax.

B34: OT408 For/Rev_18 (dsDNA)
DNA 1: TAATAGGTGGCAAATTTCCCTTATGCTCTT
DNA 2: AAGAGCATAAGGGAAATTTGCCACCTATTA
For B34, in test [1], the binding signal is 60.1 %Rmax.

B35: ossA408-1 (dsDNA)
DNA 1: ATATAGGCGCCTAATA
DNA 2: TATTAGGCGCCTATAT
As for B35, in test [1], the binding signal is 67.4 ± 2.06 %Rmax.

B36: OT408 For/Rev_15 (dsDNA)
DNA 1: AAATGTCTGGCTTCGCCAGACCCACCTTTT
DNA 2: AAAAGGTGGGTCTGGCGAAGCCAGACATTT
For the molecule B36, the binding signal in test [1] was determined as 14.3 %Rmax.

B37: OTUNa For/Rev_17 (dsDNA)
DNA 1: TTATAAAATGGGTACATATTTCCCTTATGC
DNA 2: GCATAAGGGAAATATGTACCCATTTTATAA
In the case of B37, in test [3], the binding signal was 9.96 ± 0.667 %Rmax.

B38: ossA408-14 (dsDNA)
DNA 1: TTATAGGCGCCTATTA
DNA 2: TAATAGGCGCCTATAA
As to B38, the binding signal in test [1] worked out at 63 ± 0.997 %Rmax.

B39: ossA408-4 (dsDNA)
DNA 1: TTAAAGGCGCCTAATA
DNA 2: TATTAGGCGCCTTTAA
In the case of B39, the binding signal in test [1] turned out to be 69 ± 1.82 %Rmax.

B40: OTUNa For/Rev_9 (dsDNA)
DNA 1: GTGTGACAATTTAATTTTTGTGACCCCCAT
DNA 2: ATGGGGGTCACAAAAATTAAATTGTCACAC
For B40, the binding signal in test [3] came to 53.342 ± 0.0463 %Rmax.

(Values after article PMC8136818, “Evolving origin-of-transfer sequences on staphylococcal conjugative and mobilizable plasmids—who’s mimicking whom?”.)
